# PubChem BioAssay (EPA / NIEHS)
# Values joined by “and” are separate entries in the source; they are usually repeats but may differ in a detail not shown here. Identical values can stand only once. Some structures have more than one record in an assay (separate samples or runs), and their calls can disagree. Active and inactive are the calls of the source. How the source made its calls: active means hit-call score of the fitted dose curve at least 0.9, where 1 is the maximum; inactive means score below 0.9.
# Assays:
# [1] = ATG_CRE_CIS: Attagene CIS-FACTORIAL HepG2 Assay for human cAMP Responsive Element (CRE) binding protein 3 (AID 2282926); details: HepG2 CRE cis-reporter, Attagene multiplexed mRNA; actives raise or lower the signal
# Summary of the method: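 We dosed HepG2 cells bearing multiple cis-promoter reporter units for 24 h and measured reporter mRNA by RT-PCR with capillary electrophoresis detection. Bidirectional concentration-response fitting used DMSO as negative control.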
# [2] = biological target: CCAAT/enhancer-binding protein beta (Homo sapiens) (UniProt P17676); assay: ATG_C_EBP_CIS: Attagene CIS-FACTORIAL HepG2 Assay for human CCAAT/Enhancer Binding Protein (C/EBP) beta (AID 2282927); details: HepG2 Attagene cis-factorial transcription factor reporter; actives raise or lower the signal
# Summary of the method: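 Changes in reporter mRNA, rather than exogenous chimeric receptor activity, reflect native C/EBP signalling in transfected HepG2 cells dosed for 24 h; transcripts are detected by RT-PCR and capillary electrophoresis.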
# [3] = ATG_CMV_CIS: Attagene CIS-FACTORIAL HepG2 Assay for human CMV (Internal Marker) (AID 2282928); details: HepG2 CMV promoter reporter, transcription factor profiling; actives raise or lower the signal;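 further: endpoint acts as a background internal control marker rather than a target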
# Summary of the method: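 Endogenous transcription factor activity read in HepG2 via transfected cis-promoter reporter units. After 24 h dosing, reporter mRNA measured by RT-PCR/capillary electrophoresis; gain or loss of signal fit relative to DMSO.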
# [4] = ATG_DR4_LXR_CIS: Attagene CIS-FACTORIAL HepG2 Assay for human Liver X Receptor (LXR), DR4 submotif (AID 2282929); details: HepG2 Attagene DR4 cis-reporter, mRNA transcription; actives raise or lower the signal
# Summary of the method: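 Endogenous factor activity at a DR4 cis-element is read as reporter mRNA in transiently transfected HepG2 cells. Exposure lasts 24 h; transcripts are amplified, fluorescently labelled and sized by capillary electrophoresis, with DMSO as baseline.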
# [5] = biological target: Aryl hydrocarbon receptor (Homo sapiens) (UniProt P35869); assay: ATG_Ahr_CIS: Attagene CIS-FACTORIAL HepG2 Assay for human Aryl Hydrocarbon Receptor (Ahr) (AID 2282930); details: HepG2 AhR cis-factorial reporter transcription; actives raise or lower the signal
# Summary of the method: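 HepG2, transient MRTU (cis) transfection, 24 h exposure. RNA → cDNA → PCR → 6-FAM primer extension → HpaI 2 h 37 C → CE. Fit: bidirectional, DMSO baseline.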
# [6] = ATG_AP_1_CIS: Attagene CIS-FACTORIAL HepG2 Assay for human Activator Protein 1 (AP-1) (AID 2282931); details: HepG2 Attagene cis-factorial AP-1 reporter mRNA; actives raise or lower the signal
# Summary of the method: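 Fluorescence of labelled PCR fragments separated by capillary electrophoresis gives reporter mRNA levels. HepG2 with transfected cis-regulated reporter units, 24 h exposure; DMSO serves as baseline for bidirectional curve fits.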
# [7] = ATG_BRE_CIS: Attagene CIS-FACTORIAL HepG2 Assay for human Bone Morphogenetic Protein (BMP) Response Element (BRE) (AID 2282933); details: HepG2 BMP response element reporter, Attagene transcription factor profiling; actives raise or lower the signal
# Summary of the method: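 A HepG2 multiplex reporter system measured inducible reporter mRNA 24 h post-dosing. Detection: RT-PCR, 6-FAM primer extension, HpaI digestion, capillary electrophoresis. Activity fitted bidirectionally relative to DMSO.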
# [8] = biological target: Retinoic acid receptor alpha (Homo sapiens) (UniProt P10276); assay: ATG_DR5_RAR_CIS: Attagene CIS-FACTORIAL HepG2 Assay for human Retinoic Acid Receptor Alpha (RARE), DR5 submotif (AID 2282934); details: HepG2 Attagene cis-factorial RARE DR5 reporter, mRNA; actives raise or lower the signal;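 on AC50: reporter responds to endogenous RAR alpha beta and gamma in HepG2 not RARA alone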
# Summary of the method: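 HepG2, transient cis-reporter transfection, 24 h exposure. mRNA readout: RT-PCR, FAM label, HpaI cut, capillary electrophoresis. DMSO baseline, gain/loss fitting.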
# [9] = biological target: Transcription factor E2F1 (Homo sapiens) (UniProt Q01094); assay: ATG_E2F_CIS: Attagene CIS-FACTORIAL HepG2 Assay for human E2F Transcription Factor 1 (AID 2282935); details: HepG2 Attagene cis-reporter, E2F reporter RNA transcripts; actives raise or lower the signal
# Summary of the method: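 Total RNA from 24 h-treated, reporter-transfected HepG2 cells undergoes DNase I treatment, oligo(dT) reverse transcription, PCR and 6-FAM primer extension before capillary electrophoresis.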
# [10] = ATG_E_Box_CIS: Attagene CIS-FACTORIAL HepG2 Assay for human Enhancer Box (E-box) (AID 2282936); details: HepG2 E-box cis-reporter transcription, actives raise or lower the signal
# Summary of the method: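 DMSO served as negative control and baseline for bidirectional fitting. Human hepatoma HepG2 cells, transiently transfected with cis-reporter constructs, were dosed 24 h; reporter mRNA read by RT-PCR and capillary electrophoresis.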
# [11] = ATG_M_61_CIS: Attagene CIS-FACTORIAL HepG2 Assay for M61 Transcription Factor (Internal Marker) (AID 2282937); details: HepG2 Attagene CIS-FACTORIAL M61 internal marker reporter; actives raise or lower the signal
# Summary of the method: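 This endpoint serves as an internal background control within a multiplexed HepG2 cis-reporter panel. Cells are exposed for 24 h; reporter mRNA is amplified, fluorescently labelled and sized by capillary electrophoresis, with DMSO as negative control.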
# [12] = ATG_EGR_CIS: Attagene CIS-FACTORIAL HepG2 Assay for human Early Growth Response 1 (EGR1) (AID 2282938); details: HepG2 Attagene CIS-FACTORIAL EGR reporter mRNA; actives raise or lower the signal
# Summary of the method: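 HepG2, transient MRTU transfection (cis promoters), 24 h compound. RNA → RT (oligo-dT) → PCR → 6-FAM labelling → HpaI cut → CE fluorescence. Bidirectional fit, DMSO baseline.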
# [13] = ATG_M_19_CIS: Attagene CIS-FACTORIAL HepG2 Assay for M19 Transcription Factor (Internal Marker) (AID 2282939); details: HepG2 Attagene CIS-FACTORIAL M19 internal marker reporter; actives raise or lower the signal
# Summary of the method: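 Chemical-treated HepG2 (24 h) with MRTU constructs; reporter transcripts detected by fluorescent RT-PCR fragment analysis on capillary electrophoresis. Internal background marker, DMSO as baseline.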
# [14] = ATG_ERE_CIS: Attagene CIS-FACTORIAL HepG2 Assay for Estrogen Response Element (ERE) (AID 2282940); details: HepG2 ERE cis-reporter, Attagene RNA transcript; actives raise or lower the signal
# Summary of the method: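 Human liver cells (HepG2) bearing transiently transfected, promoter-regulated reporter units were exposed 24 h. Reporter mRNA induction was detected by capillary electrophoresis of labelled RT-PCR products and fitted bidirectionally to DMSO.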
# [15] = ATG_Ets_CIS: Attagene CIS-FACTORIAL HepG2 Assay for human Erythroblast Transformation Specific (ETS) (AID 2282941); details: HepG2 ETS cis-reporter transcription, actives raise or lower the signal
# Summary of the method: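 Steps: transfect HepG2 with multiple reporter units; treat compound 24 h; isolate RNA, DNase-treat, reverse-transcribe; PCR-amplify, label with 6-FAM, digest with HpaI; separate by capillary electrophoresis. Activity fitted both directions versus DMSO.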
# [16] = biological target: Hepatocyte nuclear factor 3-beta (Homo sapiens) (UniProt Q9Y261); assay: ATG_FoxA2_CIS: Attagene CIS-FACTORIAL HepG2 Assay for human Forkhead box A2 (FOXA2) (AID 2282942); details: HepG2 cis-reporter transcription factor activity, 24 h; actives raise or lower the signal
# Summary of the method: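 Cells: HepG2, transient multiplex reporter transfection. Exposure 24 h. Detection: reporter-specific RT-PCR, fluorescent labelling, restriction digest, capillary electrophoresis. Analysis: bidirectional curve fit, DMSO as negative control.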
# [17] = ATG_GLI_CIS: Attagene CIS-FACTORIAL HepG2 Assay for human Zinc Finger Protein GLI1 (AID 2282945); details: HepG2, Attagene cis-factorial reporter mRNA, GLI element; actives raise or lower the signal
# Summary of the method: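 Bidirectional curve fits relative to DMSO, using reporter mRNA levels from RT-PCR plus capillary electrophoresis. Cells were HepG2 transiently carrying cis-regulated reporter constructs, harvested 24 h after dosing.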
# [18] = ATG_FoxO_CIS: Attagene CIS-FACTORIAL HepG2 Assay for human Forkhead box O (FoxO) (AID 2282943); details: HepG2 Attagene cis-reporter, FoxO element, mRNA; actives raise or lower the signal
# Summary of the method: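 Human hepatoma HepG2 cells carry transiently introduced reporter transcription units controlled by cis promoter elements. Chemical treatment lasted 24 h, and mRNA signal was compared with DMSO.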
# [19] = ATG_GATA_CIS: Attagene CIS-FACTORIAL HepG2 Assay for human GATA Binding Protein (AID 2282944); details: HepG2 GATA cis-element reporter, Attagene multiplex mRNA; actives raise or lower the signal
# Summary of the method: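 Transfected cis-reporter HepG2 cells were treated with chemicals for 24 hours. Total RNA was then converted to cDNA, amplified with reporter-specific primers and analysed by fluorescent capillary electrophoresis, using DMSO-treated wells as baseline.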
# [20] = ATG_AP_2_CIS: Attagene CIS-FACTORIAL HepG2 Assay for human Activator Protein 2 (AP-2) (AID 2282932); details: HepG2 AP-2 cis-reporter, Attagene transcription factor profiling; actives raise or lower the signal
# Summary of the method: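 Step one: transient transfection of HepG2 with reporter transcription units. Step two: 24 h chemical exposure. Step three: RNA extraction, RT-PCR, labelled fragment analysis by capillary electrophoresis; DMSO serves as baseline.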
# Sequence of Aryl hydrocarbon receptor (Homo sapiens) (P35869 whole entry, looked up): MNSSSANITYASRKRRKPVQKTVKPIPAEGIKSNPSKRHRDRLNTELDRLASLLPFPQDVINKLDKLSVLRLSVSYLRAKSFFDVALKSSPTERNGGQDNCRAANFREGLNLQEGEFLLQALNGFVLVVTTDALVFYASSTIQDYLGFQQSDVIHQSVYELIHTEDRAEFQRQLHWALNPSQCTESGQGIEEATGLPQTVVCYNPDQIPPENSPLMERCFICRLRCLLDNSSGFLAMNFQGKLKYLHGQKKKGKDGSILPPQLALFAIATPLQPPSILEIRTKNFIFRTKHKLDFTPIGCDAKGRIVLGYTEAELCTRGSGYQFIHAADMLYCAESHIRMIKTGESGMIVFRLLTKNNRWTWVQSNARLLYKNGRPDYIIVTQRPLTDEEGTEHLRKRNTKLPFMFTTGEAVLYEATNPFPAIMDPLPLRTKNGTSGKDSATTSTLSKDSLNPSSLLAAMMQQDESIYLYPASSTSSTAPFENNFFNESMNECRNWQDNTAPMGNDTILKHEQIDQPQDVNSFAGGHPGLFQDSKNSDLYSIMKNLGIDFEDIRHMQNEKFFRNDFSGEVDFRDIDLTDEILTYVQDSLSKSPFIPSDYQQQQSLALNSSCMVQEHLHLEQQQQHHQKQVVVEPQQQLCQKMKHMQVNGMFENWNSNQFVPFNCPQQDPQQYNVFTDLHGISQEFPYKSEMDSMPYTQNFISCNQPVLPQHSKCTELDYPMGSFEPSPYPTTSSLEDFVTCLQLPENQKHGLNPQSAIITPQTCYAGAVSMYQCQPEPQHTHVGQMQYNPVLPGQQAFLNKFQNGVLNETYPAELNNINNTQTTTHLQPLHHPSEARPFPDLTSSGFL
# Sequence of Transcription factor E2F1 (Homo sapiens) (Q01094 whole entry, looked up): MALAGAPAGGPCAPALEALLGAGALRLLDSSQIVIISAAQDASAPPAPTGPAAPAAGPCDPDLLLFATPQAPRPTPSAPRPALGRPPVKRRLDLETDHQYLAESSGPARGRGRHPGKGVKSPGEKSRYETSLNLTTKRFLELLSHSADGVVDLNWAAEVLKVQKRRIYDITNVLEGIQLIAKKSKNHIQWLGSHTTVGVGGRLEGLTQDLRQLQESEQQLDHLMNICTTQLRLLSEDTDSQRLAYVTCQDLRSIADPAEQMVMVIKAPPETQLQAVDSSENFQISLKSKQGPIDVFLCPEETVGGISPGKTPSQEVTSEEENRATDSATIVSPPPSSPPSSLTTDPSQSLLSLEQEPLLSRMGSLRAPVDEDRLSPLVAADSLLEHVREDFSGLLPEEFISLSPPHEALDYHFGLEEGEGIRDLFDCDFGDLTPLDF
# Sequence of Retinoic acid receptor alpha (Homo sapiens) (P10276 whole entry, looked up): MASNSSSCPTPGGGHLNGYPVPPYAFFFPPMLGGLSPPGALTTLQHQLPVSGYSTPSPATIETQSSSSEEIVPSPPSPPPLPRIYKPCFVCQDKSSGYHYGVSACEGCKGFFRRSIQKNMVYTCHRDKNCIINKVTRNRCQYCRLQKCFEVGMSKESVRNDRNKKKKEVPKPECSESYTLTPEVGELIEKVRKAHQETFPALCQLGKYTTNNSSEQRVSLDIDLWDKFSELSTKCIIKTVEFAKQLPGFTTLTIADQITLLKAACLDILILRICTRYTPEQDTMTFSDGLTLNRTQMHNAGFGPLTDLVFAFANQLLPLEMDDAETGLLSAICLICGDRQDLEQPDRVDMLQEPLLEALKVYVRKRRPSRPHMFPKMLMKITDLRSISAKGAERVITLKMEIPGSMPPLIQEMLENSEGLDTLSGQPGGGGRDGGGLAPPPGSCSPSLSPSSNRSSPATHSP
# Sequence of Hepatocyte nuclear factor 3-beta (Homo sapiens) (Q9Y261 whole entry, looked up): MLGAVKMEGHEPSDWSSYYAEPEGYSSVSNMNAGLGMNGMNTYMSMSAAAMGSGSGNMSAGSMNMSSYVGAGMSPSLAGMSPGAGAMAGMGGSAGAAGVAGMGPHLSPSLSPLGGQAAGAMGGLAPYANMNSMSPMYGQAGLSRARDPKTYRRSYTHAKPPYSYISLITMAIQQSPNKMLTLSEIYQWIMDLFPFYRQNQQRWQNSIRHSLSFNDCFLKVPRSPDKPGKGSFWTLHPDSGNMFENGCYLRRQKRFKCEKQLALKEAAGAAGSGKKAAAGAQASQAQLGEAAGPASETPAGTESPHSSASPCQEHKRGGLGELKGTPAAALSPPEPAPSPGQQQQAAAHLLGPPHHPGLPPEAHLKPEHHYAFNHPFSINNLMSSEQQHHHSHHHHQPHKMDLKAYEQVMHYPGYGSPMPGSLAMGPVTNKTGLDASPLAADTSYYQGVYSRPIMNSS
# Sequence of CCAAT/enhancer-binding protein beta (Homo sapiens) (P17676 whole entry, looked up): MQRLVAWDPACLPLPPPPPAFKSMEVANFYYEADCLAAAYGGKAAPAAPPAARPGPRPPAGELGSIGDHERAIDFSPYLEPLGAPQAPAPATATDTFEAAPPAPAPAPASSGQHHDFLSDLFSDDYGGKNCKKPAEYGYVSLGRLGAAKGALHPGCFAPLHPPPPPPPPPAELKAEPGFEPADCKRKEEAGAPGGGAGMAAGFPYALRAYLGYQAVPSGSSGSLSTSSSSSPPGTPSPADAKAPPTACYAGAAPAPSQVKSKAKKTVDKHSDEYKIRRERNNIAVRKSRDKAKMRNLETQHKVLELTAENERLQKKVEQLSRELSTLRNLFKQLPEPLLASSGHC
structure (smiles),measurement,setting,value
O=c1[nH]sc2ccccc12,AC50,[1],45.4 µM (active)
same,outcome,[2],inactive
same,outcome,[3],inactive
same,outcome,[4],inactive
same,outcome,[5],inactive
same,outcome,[6],inactive
same,outcome,[7],inactive
same,outcome,[8],inactive
same,outcome,[9],inactive
same,outcome,[10],inactive
same,outcome,[11],inactive
same,outcome,[12],inactive
same,outcome,[13],inactive
same,outcome,[14],inactive
same,outcome,[15],inactive
same,outcome,[16],inactive
same,outcome,[17],inactive
Oc1ccc2ccccc2c1,outcome,[1],inactive
same,outcome,[2],inactive
same,outcome,[3],inactive
same,AC50,[4],100 µM (active)
same,AC50,[5],870 nM (active) and 1.98 µM (active)
same,outcome,[6],inactive
same,outcome,[7],inactive
same,outcome,[8],inactive
same,outcome,[9],inactive
same,AC50,[10],8.89 µM (active)
same,outcome,[10],inactive
same,outcome,[11],inactive
same,outcome,[12],inactive
same,outcome,[13],inactive
same,outcome,[15],inactive
same,outcome,[16],inactive
same,outcome,[18],inactive
same,outcome,[19],inactive
same,outcome,[17],inactive
c1ccc2ccccc2c1,outcome,[1],inactive
same,outcome,[2],inactive
same,outcome,[3],inactive
same,outcome,[4],inactive
same,outcome,[5],inactive
same,outcome,[6],inactive
same,outcome,[20],inactive
same,outcome,[7],inactive
same,outcome,[8],inactive
same,outcome,[9],inactive
same,outcome,[10],inactive
same,outcome,[11],inactive
same,outcome,[12],inactive
same,outcome,[13],inactive
same,outcome,[14],inactive
same,outcome,[15],inactive
same,outcome,[16],inactive
same,outcome,[19],inactive
same,outcome,[17],inactive
CCCCCCCCCCCC[N+](C)(C)C,outcome,[1],inactive
same,outcome,[2],inactive
same,outcome,[3],inactive
same,AC50,[4],22.4 µM (active) and 33.4 µM (active)
same,outcome,[5],inactive
same,AC50,[6],33.4 µM (active) and 12.7 µM (active)
same,AC50,[7],33.4 µM (active) and 27.1 µM (active)
same,outcome,[8],inactive
same,outcome,[9],inactive
same,AC50,[10],33.4 µM (active) and 22.5 µM (active)
same,outcome,[11],inactive
same,outcome,[12],inactive
same,outcome,[13],inactive
same,outcome,[15],inactive
same,outcome,[16],inactive
same,outcome,[18],inactive
same,outcome,[17],inactive
CO[C@H]1/C=C/O[C@@]2(C)Oc3c(C)c(O)c4c(O)c(c(/C=N/N5CCN(C)CC5)c(O)c4c3C2=O)NC(=O)/C(C)=C\C=C\[C@H](C)[C@H](O)[C@@H](C)[C@@H](O)[C@@H](C)[C@H](OC(C)=O)[C@@H]1C,outcome,[1],inactive
same,outcome,[2],inactive
same,outcome,[3],inactive
same,AC50,[5],37.4 µM (active)
same,outcome,[5],inactive
same,outcome,[6],inactive
same,outcome,[20],inactive
same,outcome,[7],inactive
same,outcome,[8],inactive
same,outcome,[9],inactive
same,outcome,[10],inactive
same,outcome,[11],inactive
same,outcome,[12],inactive
same,outcome,[13],inactive
same,outcome,[15],inactive
same,outcome,[16],inactive
same,outcome,[18],inactive
same,outcome,[17],inactive
C[C@]12CC[C@@H]3c4ccc(O)cc4CC[C@H]3[C@@H]1CC[C@H]2O,outcome,[1],inactive
same,outcome,[2],inactive
same,AC50,[3],27.5 µM (active) [middle of 4 runs]
same,AC50,[5],49 µM (active)
same,outcome,[5],inactive
same,outcome,[6],inactive
same,outcome,[7],inactive
same,AC50,[8],5.92 µM (active)
same,outcome,[8],inactive
same,outcome,[9],inactive
same,AC50,[10],19.8 µM (active)
same,outcome,[10],inactive
same,outcome,[11],inactive
same,AC50,[12],42 µM (active)
same,outcome,[12],inactive
same,outcome,[13],inactive
same,outcome,[15],inactive
same,outcome,[16],inactive
same,outcome,[17],inactive
